Bioassay records from PubChem BioAssay.
An excerpt weighted towards active compounds, which were near 2.8% of everything screened.
SENP7 inh: SENP7 protease inhibition; Q9BQF6; recombinant SENP7, Z-RLRGG-aminoluciferin luminescence, 40 min; inhibition, % at 5 µM; 330,000 tested, 1.5% active; AID 434973;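 active means inhibition above about 50% at the single test dose, limit read from the data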;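 further: plate controls were DMSO with enzyme for no effect and no enzyme buffer wells for full effect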
Target sequence (Q9BQF6 706-1050 limits assumed): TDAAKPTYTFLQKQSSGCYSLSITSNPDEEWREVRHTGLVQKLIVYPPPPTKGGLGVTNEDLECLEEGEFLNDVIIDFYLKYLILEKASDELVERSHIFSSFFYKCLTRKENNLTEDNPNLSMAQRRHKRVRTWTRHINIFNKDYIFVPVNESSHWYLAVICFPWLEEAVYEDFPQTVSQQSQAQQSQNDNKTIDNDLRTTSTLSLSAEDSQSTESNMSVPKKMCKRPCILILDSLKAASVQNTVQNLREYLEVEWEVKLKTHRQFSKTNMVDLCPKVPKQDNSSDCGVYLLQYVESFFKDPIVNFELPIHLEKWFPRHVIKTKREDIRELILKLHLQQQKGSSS
HSP90 refold inh: inhibitors of HSP90 luciferase refolding in rabbit reticulocyte lysate; inhibition, % at 5.6 µM; 290,000 tested, 0.91% active; luciferase refolding luminescence, 3 h;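 active means inhibition above the screen-wide mean plus 3 SD, computed separately per campaign, cut at about 16% in these data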;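 further: 0% = DMSO wells and 100% = 60 µM geldanamycin wells; inhibitors lower the luminescence because luciferase stays unfolded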
SENP8 block-1: inhibitors of human SENP8 protease. Q96LD8. purified SENP8, Z-RLRGG-aminoluciferin cleavage, luminescence. inhibition, % at 10 µM. 330,000 tested, 1.2% active. AID 2540; in the data active means inhibition above about 50%
Target sequence (Q96LD8 whole entry, looked up): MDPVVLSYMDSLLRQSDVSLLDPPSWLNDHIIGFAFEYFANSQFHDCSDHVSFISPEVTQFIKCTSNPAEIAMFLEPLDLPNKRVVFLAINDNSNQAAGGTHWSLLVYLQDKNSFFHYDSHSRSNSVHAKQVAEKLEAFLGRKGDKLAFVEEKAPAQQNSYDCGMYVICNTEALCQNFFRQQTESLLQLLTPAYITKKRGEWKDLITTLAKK
SENP6 block: SENP6 protease inhibition; inhibition, % at 10 µM; Q9GZR1; Recombinant SENP6 catalytic domain, aminoluciferin luminescence; 330,000 tested, 1.8% active;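 active means inhibition above about 50% at the single tested dose, limit read from the data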;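 further: plate controls were DMSO wells with enzyme for no effect and DMSO wells lacking enzyme for full effect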
SENP8 block-2: blocks human SENP8 cleavage of Nedd8 substrate; AID 602440; 360,000 tested, 0.64% active; inhibition, % at 20 µM; recombinant SENP8, Nedd8 substrate fluorescence; Q96LD8; in the data active means inhibition mostly above about 40%, no sharp cut-off; inactive means mostly below about 27%
SENP8 confirm: confirmation of human SENP8 protease inhibitors; shares compounds with SENP7 inh; Recombinant SENP8, Z-RLRGG-aminoluciferin luminescence, 60 min; inhibition, % at 12.5 µM; 6,200 tested, 40% active;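 active means mean inhibition across replicates above about 50%, limit read from the data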
SENP6 conf: confirmation of human SENP6 protease inhibitors; shares compounds with SENP7 inh; recombinant SENP6, Z-RLRGG-aminoluciferin luminescence; inhibition, % at 12.5 µM; 6,200 tested, 58% active; AID 488915
SENP7 conf: human SENP7 inhibition, confirmed. 6,200 tested, 69% active. recombinant SENP7, Z-RLRGG-aminoluciferin luminescence, 40 min. shares compounds with SENP7 inh. inhibition, % at 12.5 µM
Casp3 select: caspase-3 inhibition (SENP selectivity assay) | shares compounds with SENP7 inh | purified caspase-3, Z-DEVD-aminoluciferin luminescence, 60 min | inhibition, % at 12.5 µM | 6,200 tested, 60% active | AID 488918;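 active means mean inhibition above about 50%, limit read from the data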;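 further: plate controls were enzyme with DMSO for no effect and wells without caspase-3 for full effect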
SENP luc ctr: interferes with luciferase luminescence in SENP counter-screen; Pre-incubated SENP8/Z-RLRGG-aminoluciferin, luciferase luminescence interference; inhibition, % at 12.5 µM; shares compounds with SENP7 inh; 6,200 tested, 39% active;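 active means mean inhibition above about 50% when retested at one dose, limit read from the data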;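 further: plate controls were DMSO wells with completed reaction for no effect and substrate without enzyme for full effect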
* marks the source's active call; other numbers are inactive results; . = not tested or not shown.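 How the source made its calls, unless noted: active means mean inhibition above about 50% in the one-dose retest (limit read from the data); inactive means the rest.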

SMILES | SENP7 inh | HSP90 refold inh | SENP8 block-1 | SENP6 block | SENP8 block-2 | SENP8 confirm | SENP6 conf | SENP7 conf | Casp3 select | SENP luc ctr
O=C(COC(=O)CNC(=O)c1ccc(Br)o1)Nc1ccc2c(c1)OCCO2 | -2 | -1 | -3 | -7 | 13 | . | . | . | . | .
O=C(CCn1c(=O)[nH]c2ccccc2c1=O)Nc1ccccc1 | -10 | 0 | -6 | -25 | 1 | . | . | . | . | .
C[C@@H](CO)NC(=O)c1ccc2c3n(nc2c1)-c1ccccc1CO3 | 37 | . | 49 | 57* | -221 | 65* | 66* | 92* | 91* | 70*
O=C(N/N=C/c1ccc(OCc2ccc(F)cc2)cc1)c1ccccc1 | -10 | -1 | -8 | -32 | 1 | . | . | . | . | .
c1ccc2nc(-c3ccc(-n4ccnc4)cc3)ccc2c1 | 72* | 5 | 61* | 1 | -32 | 10 | 81* | 43 | -1 | -1
O=C(Nc1cnn(Cc2ccccc2)c1)NC12CC3CC(CC(C3)C1)C2 | -2 | 1 | -6 | -13 | 30 | . | . | . | . | .
COc1ccccc1-c1noc(-c2ccncc2)n1 | 51* | -2 | 23 | 53* | 18 | 42 | 41 | 77* | 76* | 52*
CC1CCCC(NC(=O)COC(=O)c2ccc([N+](=O)[O-])s2)C1C (stereo not given) | 32 | . | 63* | 65* | 34 | 9 | 51* | 4 | -2 | -11
O=C(COC(=O)Cn1cnc2ccccc21)Nc1cc(S(=O)(=O)N2CCOCC2)ccc1Cl | -4 | 10 | -4 | 2 | 9 | . | . | . | . | .
COc1ccc2nc(NC(=O)c3cccc(OCc4c(C)noc4C)c3)sc2c1 | 47 | 1 | 33 | 60* | -280 | -2 | 5 | 71* | 24 | 4
CC(=O)Nc1nc(COc2ccccc2)cs1 | 2 | -2 | -3 | -5 | 10 | . | . | . | . | .
CC(C)C(=O)N(Cc1ccccc1)S(=O)(=O)c1ccc2c(c1)oc(=O)n2C | -6 | -3 | 5 | 11 | 7 | . | . | . | . | .
COc1cc(S(=O)(=O)Nc2ccc(C(=O)NCC(=O)O)cc2)ccc1NC(C)=O | -2 | 1 | 3 | 5 | -6 | . | . | . | . | .
COc1ccc(NC(=O)c2ccc3nc(C)sc3c2)cc1 | 13 | -5 | -26 | 10 | 10 | . | . | . | . | .
COc1ccccc1N1CCN(c2ccc(-c3ccccc3)nn2)CC1 | -3 | 15 | 95* | 94* | 13 | 79* | 89* | 98* | 90* | 22
COc1ccc(Cn2nnnc2C(c2cccs2)N2CCOCC2)cc1 (stereo not given) | 0 | 1 | -2 | -3 | 18 | . | . | . | . | .
CCN(CC)CC(=O)Nc1ccc(-c2nc3cc(NC(=O)CN(CC)CC)ccc3o2)cc1 | -1 | -1 | -2 | -10 | -482 | . | . | . | . | .
O=C(Nc1nc(=O)c2ccccc2s1)c1ccc(Cl)cc1 | 27 | 1 | -22 | 7 | 24 | . | . | . | . | .
COc1ccc(CN=C(C)c2c(C(F)(F)F)[nH]n(-c3nc4ccccc4s3)c2=O)cc1 | 91* | 2 | 50 | 85* | 8 | 17 | 16 | 21 | 50* | 54*
O/N=C/c1ccccc1OCc1ccccc1F | 3 | -2 | -5 | 8 | 10 | . | . | . | . | .
Cc1c(C(=O)O)[nH]c2c1C(=O)CC(c1ccc(Cl)cc1)C2 (stereo not given) | 90* | 1 | 5 | -7 | 8 | 7 | 5 | -2 | -2 | -5
O=C(NCC1COc2ccccc2O1)C1C2C=CC3(CN(Cc4ccccc4Cl)C(=O)C13)O2 (stereo not given) | -9 | 5 | -2 | 8 | 4 | . | . | . | . | .
Cc1cccc(/C(N)=N/OC(=O)c2ccco2)c1 | 91* | 1 | 84* | 92* | 19 | 91* | 92* | 101* | 94* | 86*
COc1cc(/C=N/N=C(\N)c2nonc2N)ccc1O | 94* | -1 | 89* | 93* | 14 | 93* | 92* | 99* | 94* | 92*
Cc1cc(C(=O)Nc2nc3ccc(Cl)cc3s2)nn1C | 48 | -11 | -4 | -7 | -8 | . | . | . | . | .
SMILES | SENP7 inh | HSP90 refold inh | SENP8 block-1 | SENP6 block | SENP8 block-2 | SENP8 confirm | SENP6 conf | SENP7 conf | Casp3 select | SENP luc ctr
CN1C(=O)/C(=C/c2ccc(C(=O)Nc3ccc(O)cc3C(=O)O)cc2)SC1=S | 60* | -6 | 96* | 93* | 26 | 62* | 97* | 70* | 98* | 29
CCOc1cc(CNCCc2ccc(S(N)(=O)=O)cc2)ccc1OCc1ccc(Cl)cc1 | 2 | 4 | -11 | 2 | 33 | . | . | . | . | .
Cn1c(=O)c2ncn(CC(=O)Nc3cccc(-c4nc5ccccc5s4)c3)c2n(C)c1=O | -8 | 0 | 60* | 72* | -146 | 12 | 43 | 64* | 36 | 24
CCCCN1C(=O)C(=Nc2cccc3cnccc23)c2ccccc21 | 81* | 5 | 11 | 87* | -398 | -10 | -3 | -7 | -2 | -7
Cc1ccc(CNC(=O)[C@H](C)N2C(=O)N3CCc4c([nH]c5ccccc45)[C@@]3(C)C2=O)cc1 | -2 | -2 | -3 | 0 | 2 | . | . | . | . | .
COc1cc2ccccc2cc1C(=O)Nc1cc(C)ccn1 | -3 | -3 | 3 | 2 | -266 | . | . | . | . | .
Cn1nc(C(=O)Nc2ccc(Cl)cc2)cc1C(=O)Nc1ccc(Cl)cc1 | 0 | 0 | 5 | 5 | -44 | . | . | . | . | .
CCCOc1ccc(C(=O)NC(=S)Nc2nc3ccccc3s2)cc1 | 92* | -4 | -6 | 3 | 26 | 5 | 10 | 16 | 5 | 12
COc1ccc(OCC(=O)Nc2ccc3c(c2)OCO3)cc1 | -1 | -2 | 1 | -16 | 15 | . | . | . | . | .
CN(c1ccccc1)c1ccc(/C=N/N2CCOCC2)cc1 | 31 | -6 | 34 | 52* | -21 | 44 | 43 | 79* | 49 | 31
COc1n[nH]c(C(=O)NCc2ccccc2)c1[N+](=O)[O-] | 6 | -1 | 7 | -13 | 6 | . | . | . | . | .
COc1ccc(N(C)S(=O)(=O)c2cccc(C(=O)Nc3nc(C)c(C(C)=O)s3)c2)cc1 | -3 | . | -23 | 0 | -100 | . | . | . | . | .
CCOC(=O)c1c(/N=C/c2cccc([N+](=O)[O-])c2O)sc(C)c1C | 13 | -1 | -5 | -15 | 10 | . | . | . | . | .
CCOc1ccc(/C=N/NC(=O)c2[nH]ncc2Br)c(O)c1 | 102* | 2 | 98* | 99* | -7 | 99* | 100* | 103* | 99* | 52*
CC(C)C(CCN1C(=O)c2ccccc2C1=O)c1ccco1 (stereo not given) | 5 | 0 | 8 | -4 | 15 | . | . | . | . | .
COCCCNC1=C(Cl)C(=O)c2ccccc2C1=O | 17 | 8 | 6 | 31 | 37 | . | . | . | . | .
CCC1CCCCN1C(=O)c1ccc(OC2CCN(Cc3ccccn3)CC2)cc1 (stereo not given) | -3 | -1 | -1 | 3 | -2 | . | . | . | . | .
